The list is not random: actives were taken first. Their share in the collection is about 1.5%.
NadD inh = blocks S. aureus nicotinate mononucleotide adenylyltransferase | purified NadD enzyme, colorimetric absorbance read-out | inhibition, % at 20 µM | 0.78% of 360,000 active | AID 602399; in the data active = inhibition above about 26%
Neddylation inh = cullin neddylation inhibition. P61081+Q13564. TR-FRET cullin neddylation, biochemical. inhibition, % at 25 µM. 0.58% of 360,000 active; in the data active = inhibition above about 36%
GC-B act = GC-B (human) receptor activation; P20594; HEK293-GC-B cells, CNP EC30, cGMP TR-FRET; 0% at EC30 CNP, 100% saturating CNP; activation, % at 10 µM; 0.11% of 370,000 active; AID 1920062;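 active = activation at 10 µM reaching about 35% in either raw or pattern-adjusted values, limit read from the data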
GC-A act = GC-A (human) enzyme activation. AID 1671463. P16066. HEK293 GC-A cells, cGMP TR-FRET, EC30 ANP; 0% at EC30 ANP, 100% saturating ANP. activation, % at 10 µM. 0.14% of 370,000 active; in the data active = activation above about 40%
NadD inh conf = confirmation of Staphylococcus aureus NadD inhibitors; shares compounds with NadD inh; purified S. aureus NadD, colorimetric enzyme assay; inhibition, % at 20 µM; 13% of 2,000 active; AID 624309; in the data active = inhibition mostly above about 42%, no sharp cut-off; inactive = mostly below about 42%
* hit, by the source's call; i = inactive; . = no result given.

SMILES	NadD inh	Neddylation inh	GC-B act	GC-A act	NadD inh conf
Cc1cc(NC(=O)CSc2nc3c([nH]c4ccccc43)c(=O)n2-c2cccc(C(F)(F)F)c2)no1	44*	-5	.	.	5
N=C1SC(c2ccccc2)C(=O)N1c1ncc(Cc2ccccc2Cl)s1 (configuration not stated)	50*	-26	5	-2	50*
O=C(Nc1cccc(S(=O)(=O)NC2=NCCCCC2)c1)c1cc(-c2ccc(Cl)cc2)nc2ccccc12	26*	-50	-5	0	32
Oc1ccc(C[C@H]2CNC(=S)N2C[C@H]2CCCN2C[C@H](Cc2ccccc2)N2C[C@H](Cc3ccc(O)cc3)N(CCc3ccccc3)C2=S)cc1	46*	3	-1	2	43
Cc1ccc(-n2c(Cc3cccs3)nnc2SCc2ccc(C#N)cc2)cc1	.	.	-15	-22	.
O=c1[nH]c(C2CCN(S(=O)(=O)c3ccccc3F)CC2)nc2c1nnn2Cc1ccc2c(c1)OCCO2	23	4	2	0	.
CC(NC(=O)c1c(N)[nH]c(C(=O)c2ccc(Cl)cc2)c1-c1ccc(Br)cc1)c1cccc2ccccc12 (configuration not stated)	.	.	7	-5	.
O=[N+]([O-])c1ccc(/C=N/N=C/c2ccc([N+](=O)[O-])o2)o1	-4	7	3	13	.
O[C@H](COc1cccc(F)c1)CN1CCC(C(O)(c2ccccc2)c2ccccc2)CC1	.	.	-13	-16	.
NC(=O)c1c(NC(=O)COC(=O)c2ccc(S(=O)(=O)Nc3ccccc3)cc2)sc2c1CCCC2	35*	-15	-1	-1	26
C=CCn1c(C)cc(-c2csc(NC(=O)CCc3nc4ccccc4c(=O)[nH]3)n2)c1C	52*	5	6	-7	28
C[C@@H]1C=CCCO[C@]12C(=O)N(Cc1ccc(Br)cc1)c1ccccc12	.	.	-7	-5	.
CCCCOc1ccc(-c2c(C(=O)Nc3ccccc3)c(C)[nH]c(=S)c2C#N)cc1	23	-413	5	34	.
CN[C@H]1C[C@H]2c3[nH]c4cccc(-c5ccc6c(c5)OCO6)c4c3CCN2C[C@H]1[C@H](C)O	.	.	-13	1	.
O=C(N[C@H](Cc1ccccc1)C(=O)N1CCN(c2ncccn2)CC1)[C@H]1O[C@@H](n2ccc(=O)[nH]c2=O)[C@H](O)[C@@H]1O	.	.	4	4	.
Cc1nc(/N=C(\N)NC(=O)N2c3ccccc3Sc3ccccc32)nc2ccccc12	31*	-27	5	6	20
CCN(CC)C(=O)c1oc(=O)c2ccccc2c1-c1ccc(C)cc1	.	.	-19	-7	.
CC(C)(C)c1ccc(S(=O)(=O)N2CCCC(C(=O)NCc3cccs3)C2)cc1 (configuration not stated)	.	.	2	1	.
NC(=O)c1c(N)[nH]c(C(=O)c2ccccc2)c1-c1ccccc1	.	.	0	-1	.
COC(=O)CCCC1=CC2=CC(=O)C(C)(OC(=O)c3cccs3)C(=O)C2=CN1Cc1ccc2c(c1)OCO2 (configuration not stated)	36*	-48	3	9	28
Cc1ncc(CO)c2c1Oc1nc(-c3ccccc3)nc(SCC(=O)Nc3cccc(O)c3)c1C2	43*	-1	-11	-11	39*
COC(=O)CCCC1=CC2=CC(=O)C(C)(OC(=O)CCc3ccccc3)C(=O)C2=CO1 (configuration not stated)	41*	24	.	.	72*
COc1ccc(-c2nn(-c3ccccc3)cc2/C=N/NS(=O)(=O)c2ccccc2)cc1	3	2	-2	2	.
Cc1ccc(C)c(N(CC(=O)NC2CCCCC2)C(=O)c2csnn2)c1	3	8	0	-1	.
Cc1cc(=O)oc2c(C)c(OC(C)C(=O)NC(Cc3c[nH]c4ccc(O)cc34)C(=O)O)ccc12 (configuration not stated)	-6	24	2	-3	.
SMILES	NadD inh	Neddylation inh	GC-B act	GC-A act	NadD inh conf
COC(=O)c1cc(-c2ccc(OC)cc2)on1	-5	5	2	30	.
CCOC(=O)Cn1c(=NC(=O)CSC(C)=O)sc2ccccc21	-3	4	2	-1	.
Oc1ccc(C[C@H]2CN([C@@H](Cc3ccc(O)cc3)CN3CCC[C@@H]3CN3C(=S)NC[C@@H]3Cc3ccccc3)C(=S)N2CCc2ccccc2)cc1	40*	4	2	-5	32
CSc1ccc(-c2csc(N3CCC(C(N)=O)CC3)n2)cc1	.	.	-12	4	.
Cc1ccc(Cn2c(=N)c(S(=O)(=O)c3ccc(Br)cc3)cc3c(=O)n4ccccc4nc32)cc1	23	20	.	.	.
COc1ccccc1C1C2=C(N=C3SCC(=O)N31)c1ccccc1CC2 (configuration not stated)	1	13	-8	-14	.
O=S1(=O)c2c(cccc2N2CC[C@H](O)C2)O[C@H]2CCN1C2	.	.	1	-2	.
CNc1ccc(Br)cc(C(=O)/C=C/c2cccc(OC)c2OC)c1=O	20	9	-4	-2	.
COc1ccc(Nc2nc(-c3cc4cccc(OC)c4oc3=O)cs2)cc1	44*	-6	-5	6	-4
Cc1ccc2[nH]c(=O)c(C(c3nnnn3Cc3ccccc3)N3CCc4ccccc43)cc2c1 (configuration not stated)	32*	i	-4	0	22
COc1ccc(S(=O)(=O)N2CCOCC2)cc1NC(=O)c1cccc(-n2cccc2)c1	23	16	3	-9	.
O=S(=O)(c1ccccc1F)n1c(CN2CCOCC2)nc2ccccc21	.	.	-8	3	.
O=C(Nc1ccc(S(=O)(=O)Nc2ncccn2)cc1)c1nn(Cc2ccccc2)c(=O)c2ccccc12	34*	-10	6	3	35
CCOC(=O)c1c(-c2ccccc2Cl)csc1NC(=O)CSc1nc(C)cc(=O)[nH]1	28*	-23	-3	-4	55*
Cc1ccc(C)n1NC(=O)c1ccc(Cl)cc1Cl	34*	3	2	-12	27
Cc1ccc(C(=O)c2oc3ccccc3c2NC(=O)c2cc(-c3ccccc3O)n[nH]2)cc1	34*	.	3	-1	5
COC(=O)[C@]12C[C@H](CC(=O)N3CCOCC3)C(=O)N(Cc3ccc(Cl)cc3Cl)C1=C[C@H](C(C)(C)C)O[C@@H]2C	.	.	-21	-24	.
O=C(CNc1ccc2c(c1)OCO2)N/N=C\c1cn(Cc2ccccc2)c2ccccc12	37*	-2	1	-3	19
S=c1[nH]nc(-c2cc(-c3ccccc3)n[nH]2)n1/N=C/C=C/c1ccccc1	33*	5	-9	-8	19
O=C(COC(=O)Cn1cnc2ccccc21)Nc1cc(S(=O)(=O)N2CCOCC2)ccc1Cl	1	2	0	-3	.
COc1cccc(-c2nc(CS(=O)(=O)CC(=O)Nc3cccc(C(C)=O)c3)c(C)o2)c1	-2	2	5	-29	.
